Assay results as given in PubChem BioAssay.
A number with no mark means an inactive call. No rule for the calls is given here.

What follows are molecules tested against Pantothenate synthetase (Mycobacterium tuberculosis (strain ATCC 25618 / H37Rv)) (UniProt P9WIL5) (assay: Coupled enzyme confirmation of inhibitors against recombinant Mtb PanC (AID 375;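 also: 0% = full reaction with vehicle and 100% = no enzyme background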)). Conditions: coupled enzyme assay; at 10 µM, active compounds read high.
Chain of Pantothenate synthetase (Mycobacterium tuberculosis (strain ATCC 25618 / H37Rv)) (P9WIL5 whole entry, looked up): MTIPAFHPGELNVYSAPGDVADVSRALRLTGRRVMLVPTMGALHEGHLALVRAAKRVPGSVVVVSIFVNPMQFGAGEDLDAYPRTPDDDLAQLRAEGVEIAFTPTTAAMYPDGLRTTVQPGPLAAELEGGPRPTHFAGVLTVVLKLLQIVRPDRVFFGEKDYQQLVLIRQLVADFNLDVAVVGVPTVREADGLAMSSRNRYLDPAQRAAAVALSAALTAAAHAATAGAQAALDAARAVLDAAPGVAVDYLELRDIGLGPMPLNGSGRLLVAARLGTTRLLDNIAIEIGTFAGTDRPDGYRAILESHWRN

| Structure (SMILES) | inhibition [%] |
| --- | --- |
| COc1ccc(C)cc1-n1c(N)c(C#N)c(C#N)c1-c1ccc(OC)c(OC)c1OC | 4 |
| CC(=O)Nc1ccc(N2CCN(Cc3ccccc3F)CC2)cc1 | 0 |
| COc1ccccc1NC(=O)c1nnn(CC(=O)Nc2ccccc2)c1N | 1 |
| CCCCNC(=O)CN(C1CCCCC1)S(C)(=O)=O | 8 |
| OC[C@H]1O[C@@H](n2cnc3c(Nc4ccccc4)ncnc32)[C@H](O)[C@@H]1O | 1 |
| O=C1NC(=O)C(CC(=O)N(Cc2ccco2)C2(C(=O)NC3CCCC3)CCCCC2)N1 (stereo not given) | 0 |
| Nc1sccc1C(=O)c1ccccc1 | 4 |
| O=C(/C=C1\NC2(CCCC2)Cc2ccccc21)N1CCOCC1 | 0 |
| Cn1c(=O)c2c(nc(NCCCO)n2C/C=C/c2ccccc2)n(C)c1=O | 4 |
| O=C(O)c1cc2nc(-c3ccc(F)cc3)cc(C(F)(F)F)n2n1 | 2 |
| Cn1c(=O)c(=O)n(C)c2cc(S(=O)(=O)Nc3ccc4c(c3)OCCO4)ccc21 | 6 |
| COc1cccc(-c2nc(CS(=O)(=O)CC(=O)N3CCc4ccccc4C3)c(C)o2)c1 | 4 |
| COc1ccc(CCN2C(=O)C3C4C=CC(C4)C3C2=O)cc1OC (stereo not given) | 0 |
| COc1ccc(-n2ccnc2SCC(=O)NCc2ccc3c(c2)OCO3)cc1 | 1 |
| Cc1cc(C)nc(N2CCC(C(=O)Nc3ccc4c(c3)CCC4)CC2)n1 | 5 |
| O=C(NCC(=O)N(c1ccc2c(c1)OCCO2)C(C(=O)NC1CCCC1)c1ccco1)c1ccco1 (stereo not given) | 6 |
| COc1ccccc1N(CN1CCCC1=O)C(=O)c1c(F)cccc1Cl | 0 |
| CC(C)(C)SCCNC(=O)COc1ccc(Cl)cc1 | 0 |
| COc1cccc(C2CC(c3c(Cl)cccc3Cl)n3nc(N)nc3N2)c1 (stereo not given) | 0 |
| CCCC(=O)Nc1cnc(NC(=O)c2cccc(F)c2)cc1C | 0 |

| Structure (SMILES) | inhibition [%] |
| --- | --- |
| O=C(Cc1cccs1)NCc1ccc(F)cc1 | 0 |
| O=C(Nc1ccccc1N1CCN(C(=O)c2ccc(Cl)cc2)CC1)c1cc2ccccc2o1 | 3 |
| CC(=O)N1CCc2cc(S(=O)(=O)CCC(=O)Nc3cccc(F)c3)ccc21 | 0 |
| O=C(CSc1nnc(-c2ccccc2)o1)N1CCN(c2ccccc2)CC1 | 0 |
| O=C(NCCO)c1cccc2c1C(=O)c1ccccc1-2 | 11 |
| CC1(C(=O)NC2CCCCC2)CCC(=O)N1Cc1cccs1 (stereo not given) | 0 |
| CC(NS(=O)(=O)c1ccc(OCC(=O)N2CCOCC2)c(Cl)c1)c1ccccc1 (stereo not given) | 1 |
| CC(C(=O)N1CCCCC1)n1sc2ccccc2c1=O (stereo not given) | 0 |
| CCCCn1nc(C(=O)N2CCc3ccccc32)c2ccccc2c1=O | 6 |
| CCCCc1noc2c1/C(=N\O)CC(c1ccccc1)C2 (stereo not given) | 3 |
| Cc1cc(C)c2c(=O)n(CC(=O)NCCCN3CCN(c4ccccc4F)CC3)sc2n1 | 0 |
| CCOC(=O)c1cccnc1SCC(=O)NC(C)CC (stereo not given) | 0 |
| CCOC(=O)N1CCN(Cc2nc3c(c(=O)n(C)c(=O)n3C)n2Cc2ccc(F)cc2)CC1 | 2 |
| COc1ccc(CCN2C(=O)CC(N3CCN(S(=O)(=O)c4ccccc4)CC3)C2=O)cc1 (stereo not given) | 0 |
| COc1cc2nc(N3CCN(C(=O)c4ccco4)CC3)nc(N)c2cc1OC | 2 |
| COc1cc2c(cc1OC)CN(C(=O)COc1ccc(C#N)cc1)CC2 | 0 |
| Cc1cccc(-n2ncc3c(N)ncnc32)c1 | 3 |
| CCOC(=O)Cc1nnc(Nc2cccc(O)c2)c2ccccc12 | 9 |
| CC(=O)N1CCN(S(=O)(=O)c2cccc(C(=O)Nc3ccc4c(c3)CCC4)c2)CC1 | 0 |
| CCc1nnc(NC(=O)C2CC(=O)N(Cc3ccco3)C2)s1 (stereo not given) | 0 |
